Pf growth 96h – Primary qHTS for delayed death inhibitors of the malarial parasite plastid, 96 hour incubation | P. falciparum luciferase reporter growth, 96 h | Potency, µM (doses to about 28.7 µM), inactives show top-dose activity change, negative = inhibition, most hits filed as inhibitors | 320,000 compounds, 6.9% hits | AID 504834, 2011; note: potency is the fitted concentration of half-maximal effect; % is set by controls: 0 for no effect and ±100 for the full control effect
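Luminescence readout: decreased luciferase signal marks inhibited growth of reporter-expressing P. falciparum in infected red cells (2% hematocrit, 0.05% parasitemia final), exposed to compound two generations (96 h, 37 C, 5% CO2).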
NS1 inh – qHTS Assay for Inhibitors of Influenza NS1 Protein Function | Potency, µM (highest dose often 46.1 µM), without a hit: top-dose activity, positive = more growth | 270,000 compounds, 0.4% hits | AID 2326, 2010; calls by dose curve; note: potency is the fitted concentration of half-maximal effect; actives are rising curves; nearly all actives have a fitted effect of over 50% in size
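In this qHTS, NS1 from influenza A is expressed in budding yeast, where it slows growth. Cells are switched from glucose to 2% galactose medium (pH 6.0, -URA), treated with compound, and growth recovery is read at OD600.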
Shiga inhibitor – A qHTS for Small Molecule Inhibitors of Shiga Toxin | Vero cells, Shiga toxin protein synthesis inhibition reporter | inhibition, % at 38.7 µM | 290,000 compounds, 9.2% hits; in the data active = inhibition mostly above about 28%, no sharp cut-off; inactive = mostly below about 43%; note: 0% is about no effect
Cycloheximide cs – Cycloheximide Counterscreen for Small Molecule Inhibitors of Shiga Toxin; 300,000 compounds, 12% hits; cell reporter, cycloheximide protein synthesis inhibition counterscreen; max response, %; AID 2314, 2010; in the data active = max response mostly above about 13%, no sharp cut-off; inactive = mostly below about 14%; note: read at 38.3 µM for the half of the compounds with a filed dose; 0% is about no effect
Pf growth 48h – Primary qHTS for delayed death inhibitors of the malarial parasite plastid, 48 hour incubation. P. falciparum luciferase growth in erythrocytes, 48 h. Potency, µM (top dose mostly 28.7 µM), inactives show top-dose activity change, negative = inhibition, actives largely listed as inhibitors. 310,000 compounds, 5.9% hits. AID 504832, 2011; note: potency is the fitted concentration of half-maximal effect; % is set by controls: 0 for no effect and ±100 for the full control effect
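Read-out is firefly luciferase luminescence from an integrated reporter in P. falciparum, so falling signal marks reduced parasite growth. Infected erythrocytes were at 2% hematocrit and 0.1% parasitemia (final) in Albumax-supplemented RPMI 1640.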
SARS PLP yeast – qHTS of Yeast-based Assay for SARS-CoV PLP | S. cerevisiae expressing SARS-CoV PLpro, growth rescue | Potency, µM (series often up to 32.9 µM), inactives show top-dose activity, positive = growth rescue, hits mostly activators | 330,000 compounds, 0.19% hits | AID 485353, 2010; calls by dose curve; note: potency is the fitted concentration of half-maximal effect; 0% is about no effect; nearly all actives have a fitted effect of over 55% in size
* marks the source's active call; other numbers are inactive results; i = inactive; u = inconclusive; x = not tested or not shown; + = active, no number; [ ] = remark or other dose. Hits are enriched below; roughly 21% of the tested compounds scored in any of these assays. Unless noted, calls come from the whole dose curve; as a rule, active = well fitted inhibition curve with a large enough effect; inconclusive = small, poorly fitted or top-dose-only effect, or another doubt; inactive = no such curve, though single readings can be large or run the other way.

SMILES	Pf growth 96h	NS1 inh	Shiga inhibitor	Cycloheximide cs	Pf growth 48h	SARS PLP yeast
O=C(CCNC(=O)c1ccc(Br)cc1)Nc1ccc(S(=O)(=O)N2CCOCC2)cc1	x	x	x	x	x	-2%
Cn1c(C(=O)N2CCN(c3cccc(C(F)(F)F)c3)CC2)cc2sccc21	9.3µM*	-71%	-17	0	4%	-3%
O=[N+]([O-])c1cccc2c3c([nH]c12)CCCC3	37%	7%	-5	1	18%	-4%
Cc1ccccc1C(=O)NNC(=O)CSc1nc2ccccc2c(=O)[nH]1	57%	-1%	14	2	36%	0%
Cc1cc(N2CCN(C(=O)Nc3ccc(F)cc3F)CC2)c2ccccc2n1	15µM*	7%	22	4	10µM*	1%
COc1ccc2c(c1)[C@H]1[C@H](CO2)[C@H](c2ccccc2)[C@]2(C)C(=O)N(Cc3ccc(C)cc3)CC(=O)N12	x	x	x	x	x	2%
CC(C)NCc1nnc(-c2ccccc2Cl)o1	u	x	39*	15	1%	0%
Cc1ccc(NC(=O)c2ccc3ccccc3n2)nc1	23%	17%	115*	38*	212%	-20%
Cc1cc(-c2nn(-c3ccccc3F)cc2CN2CCN(c3ccncc3)CC2)c(C)s1	u	1%	1	-1	4.1µM*	-1%
OCCC1CN(Cc2cc3c(cc2Cl)OCO3)CCN1C1CCCC1 (stereo not given)	u	7%	3	-1	29%	0%
CC(C)c1ccc(CN2CCN(C(=O)CSc3nnnn3C3CC3)CC2)cc1	12µM*	x	x	x	7.4µM*	-2%
COc1ccc(C)cc1-n1nnnc1SCc1nc2ccccc2s1	90%	5%	129*	45*	56%	-6%
COc1ccc2cc(CN(CC3CCCO3)C(=S)NCc3ccco3)c(=O)[nH]c2c1 (stereo not given)	26%	2%	-8	-1	9.3µM*	1%
CCSc1ccccc1C(=O)Nc1cccc(OC)c1	u	-15%	69	15*	-20%	-15%
CC(C)c1ccc(NC(=O)N2CCOCC2)cc1	102%	6%	62*	39*	46%	2%
COc1ccc(-c2cnnc(N/N=C/c3c(C)nn(-c4ccccc4)c3Cl)n2)cc1	u	u	19	-2	-25%	11%
Cc1cc(C(=O)CN2C(=O)NC(CC(C)C)C2=O)c(C)n1C1CC1 (stereo not given)	x	x	x	x	x	23%
Cc1ccc(-c2nn(Cc3ccccc3)cc2C=O)cc1C	46%	-21%	+	49*	35%	-10%
Cc1ccc(S(=O)(=O)N2CCC[C@H]2C(=O)OCC(=O)Nc2ccc3c(c2)OCO3)cc1	x	x	x	x	x	1%
COc1ccccc1NS(=O)(=O)c1cc(NC(=O)c2cc(=O)[nH]c3ccccc23)ccc1N1CCOCC1	u	-4%	-5	-4	10µM*	0%
Cc1nn(CC(=O)N2CCN(C)CC2)c(=O)c2ccccc12	7.4µM*	-3%	-29	-4	31%	0%
CC(/C=N/NC(=O)c1nnn(-c2nonc2N)c1C(C)C)=C\c1ccco1	10%	-1%	5	40*	-25%	0%
COc1ccc(S(=O)(=O)N2CCC(C(=O)NCc3ccncc3)CC2)cc1Cl	1.9µM*	2%	-6	6	29%	0%
CCCC(=O)NC(c1ccccc1)c1ccc2cccnc2c1O (stereo not given)	u	-114%	x	10	2.3µM*	u
CS(=O)(=O)Nc1ccc(C2=NN(S(C)(=O)=O)C(c3ccc4nccnc4c3)C2)cc1 (stereo not given)	-1%	6%	26	15*	2%	1%
SMILES	Pf growth 96h	NS1 inh	Shiga inhibitor	Cycloheximide cs	Pf growth 48h	SARS PLP yeast
CC(=O)Nc1ccc(C2=CC(=O)C[C@H](c3ccc4c(c3)OCO4)C2)cc1	-15%	x	x	x	u	-5%
O=C(Nc1ccccc1)c1ccc2snnc2c1	-1%	-1%	67*	25*	34%	0%
O=C(Nc1ccc(NC(=O)c2ccncc2)cc1)c1ccncc1	41%	-3%	-8	-4	50%	0%
N#C/C(=C/c1ccc(N2CCCCC2)o1)c1cccc(F)c1	u	-51%	65*	39*	x	-29%
CC1CN(C(=O)c2cc3cc(Br)ccc3[nH]2)CC(C)O1 (stereo not given)	u	-1%	-4	-2	12µM*	-2%
O=C1CCC([N+](=O)[O-])C(c2ccc3c(c2)OCO3)N1 (stereo not given)	10µM*	5%	-14	0	19%	5%
C=CCn1c(SCc2ccccc2F)nc2cc(C(=O)O)ccc2c1=O	9%	9%	9	5	0%	-1%
C#CCOCCOCCOCCNc1nc(N2CCN(C(=O)[C@H](CCCCN)n3cc(CC(C)O)nn3)CC2)nc(N2CCN(C(=O)[C@H](CCCCN)n3cc(CC(C)O)nn3)CC2)n1 (stereo not given in full)	62%	x	x	x	-21%	1%
CSc1cccc(NC(=O)c2cc(S(=O)(=O)N3CCc4ccccc43)cn2C)c1	u	3%	9	-3	u	-11%
Cn1nnc2cc(C(=O)Nc3ccc(Cl)cc3)ccc21	101%	1%	36	13	32%	5%
Cc1cc(N2CCN(C)CC2)nc2ccc(NC(=O)CCC(=O)N3CCN(c4ccc([N+](=O)[O-])cc4)CC3)cc12	-21%	-11%	9	-2	5.2µM*	-2%
COc1ccccc1C(=O)Nc1ccc2c(c1)nc1n2CCN(Cc2ccccc2)C1	u	x	16	-2	u	0%
COc1ccc2c3n(nc2c1)CCN=C3c1cc(Cl)c(N)c(Cl)c1	u	x	x	x	13µM*	-14%
C/C(=N\NC(=O)COc1ccc(C(C)(C)C)cc1)c1ccccc1	-10%	-3%	18	-2	-25%	-15%
COc1cccc(-c2nc(CS(=O)(=O)CC(=O)NCCN3CCOCC3)c(C)o2)c1	u	-2%	-10	10	53%	2%
CC(Oc1ccc(Cl)cc1Cl)C(=O)Nc1ccc(O)cc1 (stereo not given)	22%	x	1	5	24%[5.75 µM]	-2%
COc1ccc(C(=O)/C=C/Nc2ccc(S(N)(=O)=O)cc2)cc1OC	u	-2%	32	14*	-8%	-1%
COc1ccc(N(C(=O)c2snc(C(N)=O)c2N)C(C(=O)NC2CCCC2)c2ccco2)c(OC)c1 (stereo not given)	u	18%	-3	-2	u	16%
CCC(CO)[n+]1c(C)cc(/C=C2\Sc3ccccc3N2Cc2ccccc2)cc1C (stereo not given)	u	-17%	12	-1	0.37µM*	-51%

High-throughput results (PubChem)
